The test in a line: TO-PRO-1 dye complex inhibitors on d(CAG) DNA, dose response, counter-screen, biochemical, fluorescence, late stage (AID 720649). Particulars: d(CAG) DNA duplex TO-PRO-1 dye displacement. For orientation: The purpose of a counterscreen is to sort out artefacts and off-target activity.

The list shows a part of the results. Active and inactive are the calls of the source. No rule for the calls is given here.

In general, IC50 refers to the concentration needed to halve the response being measured.

For the compound `Cc1noc(NS(=O)(=O)c2ccc(NC(=O)c3oc4ccc(F)cc4c3C)cc2)c1C`, the 50% inhibitory concentration (IC50) was 4.19 µM (active).

Values taken from PubChem BioAssay AID720649 (The Scripps Research Institute Molecular Screening Center, 2013).
